According to PubChem BioAssay (NCI):
The panel holds about 83,000 compounds, 20% with a hit somewhere; the sample as a whole holds those more often.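 Values shown are percent growth following 48 h exposure of cells in 96-well plates to a single concentration of compound; below 10 was considered active.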 A number with no mark means an inactive call. Activity calls are given as the source filed them.

tested on: TK-10 renal; assay: NCI-60 one-dose screen, 48 h (100 = growth as untreated, 0 = no growth, -100 = all killed); conditions: 10 µM unless noted

Row | SMILES | growth
1 | CC(=O)C1=C(C)NC(NNc2ccccc2)=NC1c1ccc([N+](=O)[O-])cc1 (stereo not given) | 109%
2 | NC(N)=NS(=O)(=O)c1ccc(N=Nc2c(N)nn(-c3ccc([N+](=O)[O-])cc3[N+](=O)[O-])c2N)cc1 | 120%
3 | NCCNC(=O)c1cccc(COc2ccccc2NC(=O)c2cc(Br)c(Br)[nH]2)c1 | 89%
4 | COC(=O)CCCNCCCn1ccc2cc(NCc3cccc(-c4ccccc4)c3C)ccc21 | 115%
5 | O=C(CCCCCCN1CC(=O)N2[C@@H](c3ccccc3Br)c3[nH]c4ccccc4c3C[C@H]2C1=O)NO | 28.7%
6 | CCCCOc1ccc(S(=O)(=O)N2CCN(c3nc(C)cc(N4CCOCC4)n3)CC2)cc1 | 33.6%
7 | NS(=O)(=O)c1ccc(CCn2c(-c3ccc(C(=O)O)cc3)nc(-c3ccccc3)c2-c2ccccc2)cc1 | 102%
8 | N#C/C(=N\Nc1ccc(F)cc1)C(=O)Nc1cc(-c2ccccc2)nn1-c1ccccc1 | 26.6%
9 | Cn1c2nc3ccccc3c-2cc2ccccc21 | 103%
10 | NS(=O)(=O)c1nnc(/N=C/c2c(O)[nH]c3ccccc23)s1 | 142%
11 | NC(=O)c1c(NC(=O)c2ccc(C(F)(F)F)cc2)sc2c1CCC(=O)C2 | 17%
12 | O=C(N/N=C\c1ccc([N+](=O)[O-])cc1)c1ccc2nc(-c3ccc(Br)cc3)[nH]c2c1 | 64.6%
13 | C#CCN(C)CCCOc1ccc(NC(=O)CCCCCCC(=O)NO)cc1Cl | 1.34% (active)
14 | Fc1cc(F)cc(NNC(=S)c2ccccc2)c1 | 92.3%
15 | Fc1ccc(-c2cn3c(-c4c[nH]c5ccc(Br)cc45)csc3n2)cc1 | 80.3%
16 | CC[C@]12C=CCN3CC[C@]4(C(=C(C(=O)OC)C1)Nc1cc5c(cc14)[C@@H]1[C@H](O5)[C@@H](O)[C@@]4(CC)CC(C(=O)OC)=C5Nc6cc(O)ccc6[C@@]56CCN1C46)C32 (stereo not given in full) | -9.16% (active)
17 | Cc1cc(C)cc(NC2=C(Cl)C(=O)c3nc(C)ccc3C2=O)c1 | 128%
18 | COc1ccc2c(c1)c(-c1nn3cc(-c4ccncc4)nc3s1)cn2C | 130%
19 | COC(=O)N1CCN(CCNCc2ccc(NC(=O)c3ccc(C)c(C#Cc4cnc5cccnn45)c3)cc2C(F)(F)F)CC1 | 68.9%
20 | CC(C)(O)c1cncc(-c2ccc3ncc(C#N)c(N4CCc5cc(F)c(Cl)cc54)c3c2)c1 | 14.3%
21 | O=C(/C=C/c1ccc(F)cc1)Nc1cccc2cccnc12 | 147%
22 | C#CCN(C)CCCOc1ccc(NCc2ccc(C(=O)NO)cc2)cc1Cl | -3.24% (active)
23 | COCCOc1ccc2ncc(C#Cc3cncc(C(=O)Nc4ccc(CN5CCN(C)CC5)c(C(F)(F)F)c4)c3)n2n1 | 14.3%
24 | CC(C)NC(=O)c1cc(-c2ccc(NC(=O)Nc3ccc(F)cc3)cc2)nc2cccnc12 | 110%
25 | O=C1c2ccccc2C23C(=C(c4cncnc4)c4ccccc42)CCCN13 (stereo not given) | 97%
26 | N#Cc1cccc(-c2cc(-c3ccc4c(c3)OCCO4)[nH]n2)c1 | 76.8%
27 | CCC(=C(c1ccc(OCCN(C)C)cc1)c1ccc(OCCN(C)C)cc1)c1ccc(Cl)cc1 | 60.2%
28 | COc1ccccc1/C=C1\Oc2ccc(O)c(O)c2C1=O | 100%
29 | CN1CCN(c2ccc(Nc3nc(NCCCNS(=O)(=O)c4ccccc4)c4sccc4n3)cc2)CC1 | 145%
30 | Nc1nc(=O)n([C@H]2C[C@H](O)[C@@H](CO)O2)cc1C=O | 108%
